Data: PubChem BioAssay (NCI)
This is part of a sample that, as a whole, favours compounds with a hit. Of some 79,000 tested, about 15% had one in any assay. A number with no mark means an inactive call. Activity calls are given as the source filed them. Rule as the data show it: active = growth inhibition above about 70%; inactive = the rest.

Legend:
[1] = NCI Yeast Anticancer Drug Screen. Data for the rad50 strain (AID 155);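 also: 0% = growth of vehicle-only cultures of the same strain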; conditions: S. cerevisiae rad50 strain growth inhibition; at 50.0 µM; active compounds read high
Summary of the method: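 Yeast carrying a defined DNA repair defect were exposed to test compounds, and growth was compared with vehicle-treated controls to give percent inhibition.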

[2] = NCI Yeast Anticancer Drug Screen. Data for the mec2-1 strain (AID 157); conditions: S. cerevisiae mec2-1 strain, at 50.0 µM, active compounds read high
Summary of the method: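 Compounds were applied to mec2-1 yeast cells. Their growth was then compared with that of vehicle-treated cultures to give growth inhibition.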

[3] = NCI Yeast Anticancer Drug Screen. Data for the sgs1 mgt1 strain (AID 161);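 also: 0% = growth of cultures given vehicle only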; conditions: S. cerevisiae sgs1 mgt1 strain, at 50.0 µM, active compounds read high
Summary of the method: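 Percent growth inhibition was derived by comparing compound-exposed mutant yeast with vehicle-exposed cultures. The strain carries alterations in DNA damage repair.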

[4] = NCI Yeast Anticancer Drug Screen. Data for the cln2 rad14 strain (AID 165);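 also: 0% = growth equal to vehicle treated cultures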; conditions: S. cerevisiae cln2 rad14 strain, at 50.0 µM, active compounds read high
Summary of the method: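 Strain: cln2 rad14 yeast, altered in cell cycle control and DNA damage repair. Read-out: growth inhibition vs vehicle.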

[5] = NCI Yeast Anticancer Drug Screen. Data for the bub3 strain (AID 167); conditions: S. cerevisiae bub3 mutant strain, at 50.0 µM, active compounds read high
Summary of the method: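 Compounds were applied to a genetically altered yeast strain carrying a cell-cycle control defect. Growth inhibition was scored against vehicle-treated controls.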

[6] = NCI Yeast Anticancer Drug Screen. Data for the mlh1 rad18 strain (AID 175); conditions: S. cerevisiae mlh1 rad18 strain growth inhibition; at 50.0 µM; active compounds read high
Summary of the method: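 A repair-deficient yeast strain is exposed to test compound, and growth is scored relative to vehicle-treated controls.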

| SMILES | growth inhibition [1] | growth inhibition [2] | growth inhibition [3] | growth inhibition [4] | growth inhibition [5] | growth inhibition [6] |
| --- | --- | --- | --- | --- | --- | --- |
| CCOC(=O)C1=C(C(=O)c2ccc(OC)cc2)C(c2cccc([N+](=O)[O-])c2)C(C(=O)c2ccc(OC)cc2)=C(C(=O)OCC)N1 | -30.8% | -1.6% | -2.5% | -2.85% | -6.45% | 2% |
| O=C(O)c1ccc2c3ccc(C(=O)O)c4c(C(=O)O)ccc(c5ccc(C(=O)O)c1c25)c43 | -21.1% | -33.5% | -17.5% | -0.25% | -19.6% | -19.1% |
| Clc1ccc2sc(-c3ccccc3)nc2c1 | -22.8% | -18.4% | -4.45% | -23.1% | 7.45% | -3.6% |
| OCc1ccccc1F | -42.4% | -34% | -20.6% | -15.3% | -15.1% | -36.2% |
| COCCNC(C)=O | 13.8% | 0.7% | 12% | -17.1% | -11.2% | 3.7% |
| CCCNCCC(=O)Nc1ccccc1C(=O)OCC | 3.15% | -18% | 0.2% | -43.1% | 29.3% | -6.25% |
| CC(=O)c1cccc(OCC(O)CN2CCN(c3ccc(C)cc3)CC2)c1 (stereo unspecified) | -12.3% | 3.95% | 4.1% | -8.9% | 3.15% | -2.25% |
| O=C(O)CCc1coc2ccc(O)cc12 | -0.45% | 10.1% | 8.4% | -20.6% | -6.1% | 14.2% |
| N#Cc1c(N)nc(Nc2cccc3ccccc23)c(C#N)c1C#N | 37.7% | 29.7% | 29.1% | 39.9% | 29.4% | 36.8% |
| [N-]=[N+]=Nc1ccccc1-c1ccccc1[N+](=O)[O-] | 35% | -6.3% | 40.3% | 0.4% | -6.4% | 28.6% |
| Cn1nc(-c2ccc(Cl)c(Cl)c2)[n+]([O-])c2c(=O)n(C)c(=O)nc1-2 | 88.8% (active) | 92.1% (active) | 88.8% (active) | 89% (active) | 85.3% (active) | 91.3% (active) |
| O=C1NCCCCC1CC/C=C/c1ccccc1 (stereo unspecified) | -13.7% | -23.2% | -3.7% | -9.6% | 32.5% | -5.85% |
| Cc1c(C)c(C)c(CCl)c(CCl)c1C | 36.1% | 16.9% | 31.9% | 10.4% | 8.3% | 24.6% |
| COc1ccccc1NC(N)=S | -9.1% | -8.5% | 5.65% | 3.25% | -4% | -26.9% |
| Cc1cccc(C)c1/[N+]([O-])=C/c1cccc([N+](=O)[O-])c1 | -1.8% | -31.1% | -3.3% | -29.4% | 10% | -2.25% |
| CCn1c(O)c(C=Nc2ccccc2)s/c1=N/Nc1nc(C)cs1 | -45.3% | -55.2% | -25% | -14.1% | -26.7% | -27.5% |
| C[N+](C)(C)N=C1CCCCC1 | 10.9% | -3.6% | -11.3% | 7.5% | -2.6% | -16.8% |
| COC1C(=O)OC(=O)C1OC (stereo unspecified) | -73% | -15.1% | -1.05% | -24.7% | -8.55% | 14.9% |
| C=C1CCCCCCCCC/C=C/1SCCCSC | 5.6% | 26.4% | -31.6% | -17.9% | -19% | -20.2% |
| Nc1nnc2nc(CC(=O)c3ccc(F)cc3)c(CC(=O)c3ccc(F)cc3)nn12 | -3.6% | 30.3% | 6.6% | -2.7% | 1.2% | 6.7% |
| CC(C)(C)c1ccc(O)c(C(O)c2cccnc2)c1 (stereo unspecified) | 18.7% | 16.6% | 16.5% | 13.9% | 29.8% | 39.2% |

| SMILES | growth inhibition [1] | growth inhibition [2] | growth inhibition [3] | growth inhibition [4] | growth inhibition [5] | growth inhibition [6] |
| --- | --- | --- | --- | --- | --- | --- |
| Cc1n[n+](Cc2ccccc2)c2sc(N)nn12 | 2.85% | 6.25% | -41.6% | 20% | 26.9% | -26.1% |
| Cc1ccc2c(C)cc(=O)n(C)c2c1 | 4.7% | 11.2% | 9.6% | 4.9% | -0.25% | 15.1% |
| CC1CC(O)CC(C)(C)C1.CC1CC(O)CC(C)(C)C1.CC1CC(O)CC(C)(C)C1.CC1CC(O)CC(C)(C)C1.[Ti] (stereo unspecified) | 13.9% | -4.65% | 23.2% | 15.1% | 32.5% | 31.9% |
| COc1ccc(N=C(C)c2c(O)n(-c3ccccc3)[nH]c2=O)cc1 | 98.8% (active) | 97.5% (active) | 99.2% (active) | 99.1% (active) | 98.8% (active) | 98.5% (active) |
| O=C(c1ccc(F)cc1)C1CCC1 | 16.3% | -22.7% | 16.6% | 18.1% | 18.6% | 22.1% |
| N/C(=C\C(=O)c1ccccc1)C(=O)c1ccccc1 | 5.7% | 4.65% | -15.5% | -10.7% | 0.65% | -1.55% |
| CC1OC(OC2C(CO)OC(O[C@H]3CC[C@@]4(C)C(=CC[C@H]5[C@@H]6C[C@@H]7O[C@]8(CC[C@@H](C)CN8)[C@@H](C)[C@@H]7[C@@]6(C)CC[C@@H]54)C3)C(O)C2O)C(O)C(O)C1O (stereo partly specified) | -17.1% | -26.6% | -0.75% | 15.2% | 6.1% | 1.7% |
| Cc1ccc2c(ccc3ccccc32)n1 | 59.8% | 16.8% | 60% | -4.4% | 50.5% | 45.4% |
| O=c1[nH]c(=O)n(C2OC(CO)C(O)C2O)cc1I (stereo unspecified) | -10.2% | -9.95% | -6.9% | 15.2% | 5.6% | -13.8% |
| CC1(C)SC(C)(C)C1=O | -13.6% | -7.35% | -0.6% | -36.8% | 2.05% | -5.15% |
| CCCCCC(=O)Oc1ccccc1OC | -8.1% | -5.55% | 1.15% | -29.4% | -7.85% | -7.9% |
| OC1COC(O)(CNCCc2c[nH]c3ccc(OCc4ccccc4)cc23)C(O)C1O (stereo unspecified) | -25.5% | 7.25% | -18.2% | -49.7% | -20.7% | 19.1% |
| CC1(Cc2ccccc2)NC(=S)NC1=O (stereo unspecified) | -1.25% | -10.8% | -9.9% | 5.75% | -1.7% | -7.35% |
| O=C(C[n+]1cc(Br)cc(Br)c1)c1ccc2ccccc2c1 | 27.2% | 3.45% | 7.7% | 11.8% | 20.2% | 43.6% |
| CC(c1ccc(O)cc1)c1cc2c(cc1OCCO)OCO2 (stereo unspecified) | 99.3% (active) | 99% (active) | 99.4% (active) | 99.3% (active) | 99.5% (active) | 99.1% (active) |
| CCOC(=O)CCC(NC(=O)c1ccc([N+](=O)[O-])cc1)C(=O)OCC (stereo unspecified) | 29.6% | -32.3% | -7.3% | -86.5% | 7.7% | 26.1% |
| CS(=O)(=O)Nc1cccc(C(=O)O)c1 | 28.6% | -0.05% | 14.8% | -2.85% | -28.9% | -23% |
| N#Cc1ccc(OC(=O)Nc2ccccc2C(F)(F)F)cc1 | 2.4% | -18.9% | -5.2% | -2.1% | -14.9% | -0.85% |
| COC(=O)CCC(=O)c1ccc2c(c1)CCC2 | -3.25% | -26.2% | 17.2% | 3% | 33.5% | 7.65% |
| CCn1c(C)nc2c(N)cccc2c1=O | 24.4% | -4.75% | -7.9% | -6.6% | -11% | 2.75% |
